About 83,000 compounds went through this panel and 20% of them were active in at least one assay; those are over-represented in the sample as a whole.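 Percent growth is the endpoint: 0 to 100 indicates growth inhibition (40 means 60% inhibition), 0 means no net growth, and negative values indicate cell death.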 Calls of active or inactive are those of the source. How the source made its calls: active means growth percent below 10; inactive means the rest.
Tested on: OVCAR-8 ovarian
Test: NCI-60 one-dose screen, 48 h (100 = growth as untreated, 0 = no growth, -100 = all killed)
Details: 10 µM

SMILES	growth
CCOC(=O)N/C(=C1/OCCN1C)[P+](c1ccccc1)(c1ccccc1)c1ccccc1	89.3% (inactive)
O=C(NO)c1ccc(CNc2nc(-c3ccccc3)c3ccccc3n2)cc1	6.42% (active)
Cc1cc(C)nc(NS(=O)(=O)c2ccc(N/C(N)=N/c3nccc(-c4cccs4)n3)cc2)n1	101% (inactive)
COc1cnc2c(c1)C(=O)c1c-2n(CCCNCCO)c(=O)c2cc(OC)c(OC)cc12	30.4% (inactive)

Tested on: OVCAR-5 ovarian
Test: as above
Details: 10 µM

SMILES	growth
Cc1ccc(C(=O)N/C(=C2/OCCN2C)[P+](c2ccccc2)(c2ccccc2)c2ccccc2)cc1	96.3% (inactive)
CN(C)c1ccc(/C=C/c2nc3ccccc3c(=O)n2CC(=O)Nc2ccc(Cl)cc2)cc1	75.4% (inactive)
Cc1ccc(CNC(=O)Cc2ccc3c(c2)CN(C2CCC(=O)NC2=O)C3=O)cc1 (configuration not stated)	29.5% (inactive)
Cc1ccn2c(C(=O)c3ccccc3)cc(-c3cc(-c4ccc(N(C)C)cc4)c(C#N)c(N)n3)c2c1	83.4% (inactive)
CCOP(=O)(OCC)O[C@H]1CCC(=O)[C@@H]2[C@H]1[C@H]1C[C@@H]3[C@@]4(C)CCCC(C)(C(=O)OC)[C@@H]4CC[C@@]23C=C1C(C)C (some centres not stated)	92.7% (inactive)
C#CCNC(=O)CCC(=O)OC[C@]12CC[C@@H](C(=C)C)[C@@H]1C1CC[C@@H]3[C@@]4(C)CCCNC(C)(C)[C@@H]4CC[C@@]3(C)[C@]1(C)CC2 (some centres not stated)	47.3% (inactive)
C/C(=N\N=C\c1ccc(N(C)C)cc1)c1ccc2c(c1)Nc1ccccc1S2	57.4% (inactive)
O=C(Nc1ccc(Cl)c([N+](=O)[O-])c1)Nc1ccc(Cl)c([N+](=O)[O-])c1	49.8% (inactive)
